In the test the target is VTCN1, Q7Z7D3.

A number with no mark means an inactive call. No rule for the calls is given here.

VTCN1, Q7Z7D3, sequence (Q7Z7D3 whole entry): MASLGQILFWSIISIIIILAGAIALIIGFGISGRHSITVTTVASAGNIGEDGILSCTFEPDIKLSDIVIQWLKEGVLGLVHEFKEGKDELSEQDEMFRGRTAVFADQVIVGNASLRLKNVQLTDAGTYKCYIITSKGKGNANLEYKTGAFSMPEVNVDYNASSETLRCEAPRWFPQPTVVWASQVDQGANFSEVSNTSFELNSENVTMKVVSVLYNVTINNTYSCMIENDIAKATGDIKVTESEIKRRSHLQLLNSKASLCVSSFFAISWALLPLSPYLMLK

B1: design_599_7ce25d4d-e004-4b84-a16f-baf856d943ab_173_dldesign_0_cycle1_af2pred (protein)
chain: SEAEKVIEEARKKAEEAREFIKKIREEGGNPEAAELALQALSHFKAAEALAKSGENLESAKKHLEEGKKLLEEAKELYE
Consider B1, for which the “binding in a display sort” value was “not found”.

B2: design_599_7ce25d4d-e004-4b84-a16f-baf856d943ab_347_dldesign_0_cycle1_af2pred (protein)
chain: AEAEKAKATADAKKEAKAFAEEAKKKAEEASKGTPEDVKKERDKVAAEFDKKIAEAAGNPEAAAAYAEARHEAKAEYDLAYVKAK
As for B2, the “binding in a display sort” value was “not found”.

B3: design_599_7ce25d4d-e004-4b84-a16f-baf856d943ab_284_dldesign_0_cycle1_af2pred (protein)
chain: AEVEAFKAAAEKYYKKAKEYFEKAKKTGSKSLYLKGASYAELALHNLENAAKAAAAKDPAEGAKLQKELKETKEELDKLYEEARKAAV
As to B3, the “binding in a display sort” value was “binds (active)”.

B4: design_599_7ce25d4d-e004-4b84-a16f-baf856d943ab_748_dldesign_0_cycle1_af2pred (protein)
chain: SKEEIKKQSELMKKATRYVKEAGKAAKVLGEEGKKKVEEMVKLRDQAADSDVETAKKLTEEIEKEAEEVIKKAEEKEK
For B4, the “binding in a display sort” value was “not found”.

B5: design_599_7ce25d4d-e004-4b84-a16f-baf856d943ab_1166_dldesign_0_cycle1_af2pred (protein)
chain: AEELYEKAKKLLTEAIFGLADGTINEEEALKAIEEGRKAAEELKKLGDEEKAEELERGVRALEDMIEDIRKAE
For B5, the “binding in a display sort” value is “not found”.

B6: design_599_7ce25d4d-e004-4b84-a16f-baf856d943ab_506_dldesign_0_cycle1_af2pred (protein)
chain: MEEEKKAIEEAKERAKEIAEKAVKEAKKAKTPKEISEAIREMVRKLRELVKEVREKYSEETAEKVKEIAAKERLKAVDEIAAAK
Take B6: the “binding in a display sort” value is “not found”.

B7: design_599_7ce25d4d-e004-4b84-a16f-baf856d943ab_290_dldesign_0_cycle1_af2pred (protein)
chain: SEARRERLRAEAEEAIEKLKEAAKQAFEAGNGEAALVAVRAAARARRLLADPATVEEGLRVAKEGLEKAEKLLKE
Turning to B7, the “binding in a display sort” value was “not found”.

B8: design_599_7ce25d4d-e004-4b84-a16f-baf856d943ab_1147_dldesign_0_cycle1_af2pred (protein)
chain: DAEKLMKKAKEYAELAKQAKEKGTPSSAQVAEFHAEIAEELAKKAEELDPKYKKEAEEIKKIAKEAKAVGEKADEEILKKIK
With B8, the “binding in a display sort” value is “not found”.

B9: design_599_7ce25d4d-e004-4b84-a16f-baf856d943ab_718_dldesign_0_cycle1_af2pred (protein)
chain: SELTEKVNKEADELRKRAREIGETARRLAEEAAKHDPAAAEEIRRLASLSIQKLFEGDEEEAERYWEEAVALAKAAVA
With B9, the “binding in a display sort” value was “not found”.

B10: design_599_7ce25d4d-e004-4b84-a16f-baf856d943ab_1363_dldesign_0_cycle1_af2pred (protein)
chain: GEAEKAARYLKLAEELAAEVKKNYDNAEKLKEIAREAREAAKEAPESVKPVLAKVAQDAYEARAEAERNASLN
As for B10, the “binding in a display sort” value is “not found”.

B11: design_599_7ce25d4d-e004-4b84-a16f-baf856d943ab_519_dldesign_0_cycle1_af2pred (protein)
chain: MEAALEALKKAAAEAANLVYDAADIGAEEAEKAAKEAIKKIKDTATPELAPLAKEYAEKLGKTAERLIENNKYGEELKK
Turning to B11, the “binding in a display sort” value was “not found”.

B12: design_599_7ce25d4d-e004-4b84-a16f-baf856d943ab_80_dldesign_0_cycle1_af2pred (protein)
chain: SKAAEKAEAQKAKEEATKAAEEAAKEAKKAGLEDLAKYLENAKKTADAKAQASSDPAEAKKYYEKYKATATRLLEDLKKAE
Consider B12, for which the “binding in a display sort” value was “not found”.

B13: design_599_7ce25d4d-e004-4b84-a16f-baf856d943ab_1040_dldesign_0_cycle1_af2pred (protein)
chain: EKLKERYKAAAKNLEKAAESKDKNEAKALIGRAEALALNASADPAAPEIAKLADEALEAVYKDLEKGKELAKKAAEKAKEAAA
For the molecule B13, the “binding in a display sort” value is “not found”.

B14: design_599_7ce25d4d-e004-4b84-a16f-baf856d943ab_219_dldesign_0_cycle1_af2pred (protein)
chain: MDPAELAAAKQAEAEAIIAETKAKAEKYIEEAKKSKKYVEALQYVGRAEVLLDSTVSYLTKNVGPEAGEKAQEIADKTVKEGFEIVKK
As for B14, the “binding in a display sort” value is “not found”.

B15: design_599_7ce25d4d-e004-4b84-a16f-baf856d943ab_1610_dldesign_0_cycle1_af2pred (protein)
chain: DLKEKAKKGIELAKELIEKAKELKKKGDIIGAIAYAERAIHAAEAALKIAKKADPELAKEAKKVLEEAKKELEKIEKE
For the molecule B15, the “binding in a display sort” value is “not found”.

B16: design_599_7ce25d4d-e004-4b84-a16f-baf856d943ab_451_dldesign_0_cycle1_af2pred (protein)
chain: EKITAVNEAEAYLEALKHAAEVLTKIDPSLKPEAEKAIKEGEKLVKEAKEGNAETAKKAAEEIRKLLKEVIELGKKAKA
For B16, the “binding in a display sort” value was “not found”.

B17: design_599_7ce25d4d-e004-4b84-a16f-baf856d943ab_929_dldesign_0_cycle1_af2pred (protein)
chain: GLDAVTDALAEAFYASREIEKIDPELGKELLEYAKELAKKAIAGTPEAAKKLAEEIKKKTEEKLKEAEEKAKKE
On to B17, for which the “binding in a display sort” value was “not found”.

B18: design_599_7ce25d4d-e004-4b84-a16f-baf856d943ab_1137_dldesign_0_cycle1_af2pred (protein)
chain: GAAAAAAAQEARQAIAEAEFAAAKGDPAAEAALEKAAAAAEKAAAADPEVGAKVKALVDKARAKVAAAKAA
With B18, the “binding in a display sort” value was “not found”.

B19: design_599_7ce25d4d-e004-4b84-a16f-baf856d943ab_1149_dldesign_0_cycle1_af2pred (protein)
chain: DVLEKMKELVKEIIEAASKLSPDIAKIFEAAGKVALKKYEEDPEAGIKGAQKLAAVGARVALPDKEAAERLKELAKEVA
Turning to B19, the “binding in a display sort” value was “not found”.

B20: design_599_7ce25d4d-e004-4b84-a16f-baf856d943ab_1731_dldesign_0_cycle1_af2pred (protein)
chain: AAADAKKIQALREKVAEAAALAKDPKTAAEAAKIAKATAKEAKEAAKAATDPAAKKAFAKVAEKAKAVAEEAEKIAKA
B20: the “binding in a display sort” value was “not found”.

B21: design_599_7ce25d4d-e004-4b84-a16f-baf856d943ab_135_dldesign_0_cycle1_af2pred (protein)
chain: MEEEEGEKKVEEAKKKLSAALYEYADMSVNEETLKEGRKKVEEAVKEALELGKKSTPETAEKLKKAAEKALKVAERIEEAS
For B21, the “binding in a display sort” value was “not found”.

B22: design_599_7ce25d4d-e004-4b84-a16f-baf856d943ab_1383_dldesign_0_cycle1_af2pred (protein)
chain: SEEEKKKKYEEAKKKMEKAGEEALKNVEDGAVVMDALATMREAVHEAEKLSPEYGKEARKLLEKYREEIKKKREEVEKKKAEEEKK
In the case of B22, the “binding in a display sort” value is “not found”.

B23: design_599_7ce25d4d-e004-4b84-a16f-baf856d943ab_378_dldesign_0_cycle1_af2pred (protein)
chain: AAAAILAATDAEVAAILAKGAEEIAKAAKEEGPEAAKKVATEVLEKANDVIAEGGVKAGLSAKEISARINAAQKEVRAIAEKAIEAAA
For B23, the “binding in a display sort” value is “not found”.

B24: design_599_7ce25d4d-e004-4b84-a16f-baf856d943ab_1672_dldesign_0_cycle1_af2pred (protein)
chain: TPSPELAAKITAATDEILELADKNIEEGGENLDEVEKTATEKGKELGMTKLANALIKSAKIGVELQKKTK
In the case of B24, the “binding in a display sort” value is “not found”.

B25: design_599_7ce25d4d-e004-4b84-a16f-baf856d943ab_441_dldesign_0_cycle1_af2pred (protein)
chain: GKKEEAEKKMKKAYEKMKKLAEEAGKAKDPKEAYEYLLKIEEVGAEAINYAAKIGDKETAREAAKKYRELFREAVKKAQAAGKA
With B25, the “binding in a display sort” value is “not found”.

B26: design_599_7ce25d4d-e004-4b84-a16f-baf856d943ab_1476_dldesign_0_cycle1_af2pred (protein)
chain: GEELEKLKKRAEKLLEEGKKKAKEDPEEGRKVAKEIRAEGKAHPEGKEAFAKAAAEVYQYIAEEEQKERLKKN
B26: the “binding in a display sort” value was “not found”.

B27: design_599_7ce25d4d-e004-4b84-a16f-baf856d943ab_845_dldesign_0_cycle1_af2pred (protein)
chain: NELEKAAKAAEAVAKALRAAAEAGPTPESLAAVEALAKEAAKVDEAAADIARAAVAAARADPARAAEALRRGARIAKRLAEDYKKAI
Regarding B27, the “binding in a display sort” value is “not found”.

B28: design_599_7ce25d4d-e004-4b84-a16f-baf856d943ab_160_dldesign_0_cycle1_af2pred (protein)
chain: AVKEQTEKTVAATRAAAEAVPEYGEELEKGARVIERLVKDGFLEGAIDVANAIAKFSREVAAEVSEEQAAILKEAADLAEELAKLAK
B28: the “binding in a display sort” value was “not found”.

B29: design_599_7ce25d4d-e004-4b84-a16f-baf856d943ab_928_dldesign_0_cycle1_af2pred (protein)
chain: AAAKEEAEKRAKKALEEGEKAAKEIEKSNAEEARKIAKEFREKAKELVADPEASPEEKKALAEGAQKAYEAAAEKEAKE
As to B29, the “binding in a display sort” value is “not found”.

B30: design_599_7ce25d4d-e004-4b84-a16f-baf856d943ab_1596_dldesign_0_cycle1_af2pred (protein)
chain: DEEIKKKAEELKKKAEELEKEAETANAEELKKLAEEAIKLASKAAQLAEYAPKELAPYAEEVENYVSDIAVKAIQKRREVEEKEKKE
For the molecule B30, the “binding in a display sort” value was “not found”.

B31: design_599_7ce25d4d-e004-4b84-a16f-baf856d943ab_1164_dldesign_0_cycle1_af2pred (protein)
chain: GKEEAYKKAKEAAEKALEKAEKALKLAKEGKIEEAAKELAEAQELRAEAEFYANKSDKEKKEELLKLIEEAKKKIKEARKVAKEKA
Turning to B31, the “binding in a display sort” value was “not found”.

B32: design_599_7ce25d4d-e004-4b84-a16f-baf856d943ab_360_dldesign_0_cycle1_af2pred (protein)
chain: TAAITEARDAAVEARGDVELAKAKNAKAEEYEKAAKKAEEAKKKLKEVLETVELSEEERETAERMIEAMERAAEEARKLAKEKK
With B32, the “binding in a display sort” value was “not found”.

B33: design_599_7ce25d4d-e004-4b84-a16f-baf856d943ab_1590_dldesign_0_cycle1_af2pred (protein)
chain: MEEAVKKVKELGKEALKRIEEAGKGTPEELEKKSAEVAKEFDAKVEELASKSSPEAAKAILEEAAKARKEMQETYKKALEQAKKNA
B33: the “binding in a display sort” value was “not found”.

B34: design_599_7ce25d4d-e004-4b84-a16f-baf856d943ab_1357_dldesign_0_cycle1_af2pred (protein)
chain: EEEERRREERAREAREAAEEAKALAEKVKANPKATQEEIDKLNQLALQAEVAEEAIREGYAVEAAERRAREALEEAKKIAEEAEKKAA
As for B34, the “binding in a display sort” value is “not found”.

B35: design_599_7ce25d4d-e004-4b84-a16f-baf856d943ab_1128_dldesign_0_cycle1_af2pred (protein)
chain: MLSKEASEVIKKAVKAAKKVAEAGKKLGIGEKAKKEAAKKVEEVADAVVESLEKGKEAAEKFAKEAEVLAKLAKA
As to B35, the “binding in a display sort” value was “not found”.

B36: design_599_7ce25d4d-e004-4b84-a16f-baf856d943ab_1658_dldesign_0_cycle1_af2pred (protein)
chain: EEIQKKNNFLAYAEAAIHAAEAIAKNSDEKTGKALKEEAKKVKEHEDDKEEAIKHLEKAAKIAAGHPGAPILQKRVAKAKAAA
On to B36, for which the “binding in a display sort” value was “not found”.

B37: design_599_7ce25d4d-e004-4b84-a16f-baf856d943ab_1182_dldesign_0_cycle1_af2pred (protein)
chain: AAVEAALAAAEAEFDRAAAFARGAAAAAVKNPKTKAFGEEALKKLDALKAEVAAAKADPEAALKAAKAAAAEAEAIMDEALEANAKA
With B37, the “binding in a display sort” value was “not found”.

B38: design_599_7ce25d4d-e004-4b84-a16f-baf856d943ab_358_dldesign_0_cycle1_af2pred (protein)
chain: HMKYIELLDRINKVSKELQEAYKEASKDPENKPKVEELAKEASELRDKGYDEPEKAEEYLKKMEELAKEMKKLAKE
As for B38, the “binding in a display sort” value was “not found”.
